# According to PubChem BioAssay (NCI):
# This is part of a sample that, as a whole, favours compounds with a hit. Of some 83,000 tested, about 20% had one in any assay.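 How to read the values: 0–100, growth inhibition (40 = 60% inhibited); 0, no net growth; -100 to 0, cell death (-40 = 40% of starting cells died; -100 = all dead).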 A number with no mark means an inactive call. The source made the active and inactive calls. Rule for the calls: active = growth percent below 10; inactive = the rest.
# How the values were obtained:
# Assay in all cases: NCI-60 one-dose screen, 48 h (100 = growth as untreated, 0 = no growth, -100 = all killed)
# Settings in all cases: 10 µM unless noted
# [1] = test system: EKVX NSCLC
# [2] = test system: SN12C renal
# [3] = test system: UO-31 renal
# [4] = test system: TK-10 renal
# [5] = test system: ACHN renal
# [6] = test system: CAKI-1 renal
# [7] = test system: CCRF-CEM leukemia
# [8] = test system: MOLT-4 leukemia
# [9] = test system: SR leukemia
# [10] = test system: RPMI-8226 leukemia
# [11] = test system: OVCAR-8 ovarian
# [12] = test system: OVCAR-4 ovarian
# [13] = test system: SK-OV-3 ovarian
# [14] = test system: IGROV1 ovarian
# [15] = test system: OVCAR-3 ovarian
# [16] = test system: HS 578T breast
# [17] = test system: NCI/ADR-RES ovarian
# [18] = test system: T-47D breast
# [19] = test system: A498 renal
# [20] = test system: OVCAR-5 ovarian
SMILES,growth [1],growth [2],growth [3],growth [4],growth [5],growth [6],growth [7],growth [8],growth [9],growth [10],growth [11],growth [12],growth [13],growth [14],growth [15],growth [16],growth [17],growth [18],growth [19],growth [20]
N#Cc1ccc(C(=O)CSc2nc(Nc3ccc(S(N)(=O)=O)cc3)c3ccccc3n2)cc1,104%,100%,95.6%,110%,108%,102%,94.7%,106%,95.9%,101%,109%,113%,116%,110%,119%,103%,111%,103%,–,–
Nc1cc(-c2c[nH]c3ccc(Cl)cc23)nc2cc(-c3c[nH]c4ccc(Cl)cc34)nn12,54.4%,70.8%,61.3%,66.2%,24.3%,–,42%,33.3%,10.1%,59.4%,70.7%,58.6%,119%,41.7%,75.9%,74.3%,60.4%,51.6%,32.2%,59.7%
COc1cc(/C=C/C(=O)c2cc(OC)c(OC)c(OC)c2)ccc1OCc1ccc(F)cc1,51.2%,67.9%,45.4%,159%,64.8%,–,5.5% (active),46.2%,16.3%,-16.1% (active),–,46.9%,45.5%,40.7%,–,89.7%,20%,38.3%,–,57.7%
CCOC(=O)c1c(Nc2ccccc2)nn2c(N)c(C#N)c(-c3ccccc3)nc12,82.3%,93.9%,81.1%,105%,83.4%,72%,68.3%,46.8%,58.9%,–,94%,82.5%,108%,90.2%,94.5%,75.2%,88.7%,55.5%,–,–
COc1ccc(C(=O)/C=C/c2ccc(OCc3ccc(C)cc3)c(OC)c2)cc1OC,61.4%,75.9%,58.6%,117%,75.8%,61.4%,32.2%,29.4%,9.97% (active),8.56% (active),–,60.9%,100%,84%,–,91.4%,53.7%,45.6%,–,95.4%
Cn1ccnc1C(=O)/C=C/c1ccc(NC(=O)Nc2ccc(Cl)cc2)cc1,91.7%,87.5%,97.7%,131%,88.4%,69.6%,62.9%,57.5%,32.6%,63.2%,81.9%,76.3%,84.3%,96.7%,84.2%,77%,76.2%,62.7%,–,–
CC(O)C(NC(=O)C1CCCN1C(=O)CNC(=O)C1CC(=O)NCC(=O)NC(Cc2c[nH]c3ccccc23)C(=O)NC(Cc2ccc(O)cc2)C(=O)NCC(=O)NC(CO)C(=O)NC(CCC(N)=O)C(=O)NC(Cc2c[nH]c3ccccc23)C(=O)N1)C(=O)NCC(=O)NC(CCC(N)=O)C(=O)NC(CCCNC(=N)N)C(=O)NC(CC(=O)O)C(=O)O (stereo not given),100%,101%,83.3%,116%,96.2%,91.5%,94.7%,104%,94.5%,83.5%,101%,99.8%,106%,105%,–,102%,104%,106%,–,110%
O=C(N/N=C/c1ccc(Cl)s1)c1[nH]c2ccc(Br)cc2c1-c1ccccc1,41.7%,50.4%,46.2%,111%,25.3%,23.8%,10.9%,14.1%,9.05% (active),5.6% (active),2.09% (active),69.5%,29.6%,19.5%,20.8%,27%,17.2%,64.7%,–,–
N/C(=N\c1nc2c(Br)cccc2s1)C(Br)Br,16.4%,18%,4.29% (active),–,-40.4% (active),-19.6% (active),-1.73% (active),-2.89% (active),-24% (active),-16.5% (active),-18% (active),43.2%,53%,-67.6% (active),-27.4% (active),6.83% (active),6.58% (active),33.1%,0.53% (active),8.49% (active)
COc1cc(/C=C/C(=O)c2cc(OC)c(OC)c(OC)c2)ccc1OCc1ccccc1,51.6%,69.7%,45.5%,153%,60%,42%,–,26.2%,6.67% (active),-12.4% (active),16.8%,41.2%,88.1%,35.3%,26%,88.9%,14.4%,41.8%,–,–
CN1CCN(Cc2ccc(NC(=O)c3cncc(C#Cc4cnc5[nH]ncc5c4)c3)cc2C(F)(F)F)CC1,55.4%,14.4%,2.97% (active),49.7%,8.5% (active),–,20.1%,16.9%,10.6%,31.2%,41.3%,54.5%,2.28% (active),7.92% (active),–,20.1%,75.8%,40.7%,-5.79% (active),41.6%
C/C(=N\NC(N)=O)c1c(O)sc(=O)[nH]c1=O,95.8%,97.1%,87.1%,110%,101%,96.9%,–,109%,114%,102%,99.9%,105%,115%,99.7%,114%,91.4%,105%,105%,–,102%
COc1ccc(/C=C2\SC(=Nc3cc(C)[nH]n3)NC2=O)cc1,91.5%,96%,75.3%,102%,88.1%,83.4%,86.7%,94%,82%,–,103%,97.4%,85.7%,97.3%,104%,91.4%,98.3%,85.2%,–,90.3%
Cc1cc(C(=O)Nc2sc3c(c2C(N)=O)CCC(=O)C3)ccc1OCCN1CCCCC1,107%,92.5%,94.8%,148%,91.1%,–,77.1%,51.9%,81.6%,85.7%,101%,108%,–,91%,97.7%,102%,–,89.4%,120%,119%
COc1ccc(/C=N/NC(=O)c2[nH]c3ccc(Br)cc3c2-c2ccccc2)s1,42.8%,50%,45.1%,122%,27%,24.5%,9.96% (active),10.4%,5.56% (active),7.49% (active),12.3%,75.5%,25.7%,18%,22.8%,29.9%,15.8%,73.2%,–,–
C#Cc1nc(C2=C(C)C(O)/C(=N/O)C2)cs1 (stereo not given),91.3%,99.9%,-91.1% (active),162%,21.5%,–,-27.7% (active),86.5%,-32.8% (active),-15.4% (active),94.3%,89.6%,111%,-41.6% (active),–,97.6%,1% (active),89.9%,–,100%
COc1cc(/C=C/C(=O)c2ccc(Cl)cc2)ccc1Oc1nc(NCCO)nc(N2CCOCC2)n1,99.6%,96.6%,76.7%,110%,98.8%,–,–,78.6%,9.04% (active),65.4%,104%,114%,96.6%,99%,116%,84%,105%,86.1%,–,102%
